Laboratory results as given in PubChem BioAssay (NCI).
This is part of a sample that, as a whole, favours compounds with a hit. Of some 83,000 tested, about 20% had one in any assay.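 The endpoint reported here, percent growth, reads 100 for growth as untreated, 0 for no net growth and -100 for all cells dead.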 The source made the active and inactive calls. The calls were made as follows: active = growth percent below 10; inactive = the rest.

Each compound was assayed on SF-268 CNS (assay: NCI-60 one-dose screen, 48 h (100 = growth as untreated, 0 = no growth, -100 = all killed)). Conditions: 10 µM unless noted.

SMILES	growth
C=C1CCC2C3(C)COC(c4cc(F)cc(F)c4)OC3CCC2(C)C1CC(O)C1=CCOC1=O (stereo not drawn)	97.3% (inactive)
CC(=O)Nc1ccc(C(=O)NC(=S)Nc2ccc(S(N)(=O)=O)cc2)cc1	97.1% (inactive)
COc1cc(C2CC(c3cc(OC)c(OC)c(OC)c3)=Nc3c(N)nc(N)nc3N2)ccc1Oc1nc(NCCO)nc(N2CCOCC2)n1 (stereo not drawn)	93.8% (inactive)
CC1=C(C(=O)c2ccccc2)C(c2cccc(Cl)c2Cl)n2c(nc3ccccc32)N1 (stereo not drawn)	43.6% (inactive)
CN1CCc2c(sc3ncnc(N/N=C/c4ccc(Cl)cc4Cl)c23)C1	35.8% (inactive)
O=C(COc1ccc(NC(=O)Nc2ccc(Cl)c(Cl)c2)cc1)N=Nc1c(O)[nH]c2ccc(Br)cc12	1.44% (active)
Cn1cc(NC(=O)c2cc(NC(=O)c3ccc(C#Cc4ccccc4)cc3)cn2C)cc1C(=O)NCCCN1CCOCC1	63.2% (inactive)
COCOc1cc2oc(C(=O)N[C@@H](Cc3ccccc3)C(O)C(=O)NCc3ccccc3)c(C)c(=O)c2cc1OCOC (stereo partly drawn)	65.8% (inactive)
Cc1ccc(C(=O)CSc2nc3ccc(C)cc3c(=O)n2-c2ccc(F)cc2)cc1	45.5% (inactive)
CC(C)c1ccc2c(N)c(C(=O)Nc3ccc(C(F)(F)F)cn3)sc2n1	91.8% (inactive)
CN(C)CCn1c2ccccc2c2nc3ccc([N+](=O)[O-])cc3nc21	24.7% (inactive)
COc1cc2c(c(OC)c1OC)C(=O)CC(c1cccc(NC(=O)c3cc(NC(=O)[C@H](CO)NC(=O)OC(C)(C)C)ccc3Cl)c1)O2 (stereo partly drawn)	45.4% (inactive)
Cc1cccc(NC(=O)[C@]23CCC(C)(C)CC2C2=CCC4[C@@]5(C)C[C@@H](O)[C@H](O)[C@@](C)(CO)C5CC[C@@]4(C)[C@]2(C)CC3)c1 (stereo partly drawn)	41% (inactive)
CC(=O)Nc1ccc(-n2cnc3ccc(-c4ccc(O)cc4)cc32)cc1	36.3% (inactive)
NC(=S)Nc1cccc(NC(N)=S)c1	90.9% (inactive)
O=C(/C=C/c1ccc(O)c(O)c1)NC1CCOC1O (stereo not drawn)	99.6% (inactive)
CCN1C(=O)/C(=N\N=C(/C)c2ccc3c(c2)Nc2ccccc2S3)c2cc(Cl)ccc21	43.8% (inactive)
S=C(NCCc1ccccc1)Nc1ccc(OCc2nc3ccccc3[nH]2)cc1	100% (inactive)
COc1ccc(-c2nc(SC(C)C)nc(NCCc3c[nH]c4ccccc34)c2C#N)cc1	49.8% (inactive)

SMILES	growth
S=C(Nc1ccccc1)Nc1ccc(OCc2nc3ccccc3[nH]2)cc1	24.1% (inactive)
CC1(C)CC[C@]2(C(=O)Nc3ccc(Br)cc3)CC[C@]3(C)C(=CCC4[C@@]5(C)C[C@@H](O)[C@H](O)[C@@](C)(CO)C5CC[C@]43C)C2C1 (stereo partly drawn)	43.8% (inactive)
CC12CC[C@@H]3[C@]4(C)COC(c5c(F)cccc5F)O[C@@H]4CC[C@@]3(C)[C@@H]1CC(C1=CCOC1=O)O2 (stereo partly drawn)	70.3% (inactive)
Cc1ccc(Cc2cnc(NC(=O)c3ccc(/C=C4\SC(=S)N(C)C4=O)cc3)s2)cc1	38.6% (inactive)
CC(=O)Nc1ccc(-n2cnc3cc(-c4ccc(O)cc4)ccc32)cc1C(F)(F)F	21.7% (inactive)
Cn1cc(NC(=O)c2cc(NC(=O)c3ccc(/C=C/c4ccccc4)cc3)cn2C)cc1C(=O)NCCCN1CCOCC1	58.6% (inactive)
CN(C)CCCNC(=O)c1cc(NC(=O)c2cc(NC(=O)c3ccc(/C=C/c4ccccc4)cc3)cn2C)cn1C	48.9% (inactive)
CC(=O)OC[C@@]1(C)C2CC[C@]3(C)C(CC=C4C5CC(C)(C)CC[C@]5(C(=O)Nc5ccc(Br)cc5)CC[C@]43C)[C@@]2(C)C[C@@H](OC(C)=O)[C@@H]1OC(C)=O (stereo partly drawn)	66.1% (inactive)
COc1ccc(NC(=O)Cn2c(O)c(N=Nc3ccc(S(N)(=O)=O)cc3)c3ccccc32)cc1	69.1% (inactive)
S=C(Nc1ccc(OCc2nc3ccccc3[nH]2)cc1)NC1CCCCC1	106% (inactive)
Cc1ccc(NC(=O)[C@]23CCC(C)(C)CC2C2=CCC4[C@@]5(C)C[C@@H](O)[C@H](O)[C@@](C)(CO)C5CC[C@@]4(C)[C@]2(C)CC3)cc1 (stereo partly drawn)	48.5% (inactive)
O=S(=O)(Nc1cccc(-n2cnc3cc(-c4ccc(O)cc4)ccc32)c1)C1CC1	31.9% (inactive)
Cn1cc(-c2nnc(N)nc2-c2c[nH]c3ccccc23)c2cccnc21	65.9% (inactive)
CN(C)c1ccnc(CNCCSC2(c3ccc(C(F)(F)F)cc3)c3ccccc3CCc3ccccc32)c1	14.1% (inactive)
CC1=C(C(=O)OC(C)C)C(c2cccc(O)c2)NC(=S)N1 (stereo not drawn)	109% (inactive)
N/N=C(\N)c1c(N)nc(=S)[nH]c1-c1ccc(Cl)cc1Cl	108% (inactive)
COc1ccc2[nH]cc(-c3nnc(N)nc3-c3c[nH]c4ncc(Br)cc34)c2c1	85.5% (inactive)
COc1cc(C2CC(c3cc(OC)c(OC)c(OC)c3)=NN2c2ccccc2)ccc1OCc1ccc(C)cc1 (stereo not drawn)	87.6% (inactive)
O=C(N/N=C/c1ccc(-c2ccc(O)cc2)o1)c1[nH]c2ccc(Br)cc2c1-c1ccccc1	12.7% (inactive)
